Measured values from the supplement of paper PMC12494721.
Counter-ions that a name gives are not always drawn.

What was measured:
Settings in all cases: incubation time: 27 h, anaerobic, 37 °C;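 for the amine columns active = adjusted P below 0.05 in both replicates with a change the same way and a mean fold change under 0.8 or over 1.25; inactive = the rest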
[1] = test system: Clostridium sporogenes DSM 1664; assay: growth (OD595) fold change vs plate DMSO controls (fold change (ratio)); higher = more growth
Outline: (§1)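 Anaerobic 27 h, 37 °C mGAM 96-well cultures were shaken, then read for absorbance at 595 nm. Values were blank-subtracted and corrected for compound background using 20 µM compound solutions in water. A calibration factor of 5 converted them to OD. Growth is the fold change versus the median of plate DMSO controls. Fold changes above 1.5 were set to NA, and values are the mean of 2 biological replicates.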

Escherichia coli IAI1 [2] = assay: as above
Outline: as §1

[3] = test system: Klebsiella aerogenes DSM 30053; assay: as above
Outline: as §1

[4] = test system: Ruminococcus gnavus DSM 108212; assay: as above
Outline: as §1

[5] = test system: Klebsiella aerogenes DSM 30053; assay: fold change of Histamine concentration vs plate DMSO controls (fold change (ratio)); higher = more amine produced, active = hit call of the paper (significant change in both replicates, either direction)
Outline: (§2)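 Amine values are fold changes relative to DMSO-only wells on the same plate. They derive from 27 h, 37 °C anaerobic mGAM cultures of four gut bacterial strains in 80 µL wells, dosed at 20 µM final, or 50 µM final for sweeteners. Extraction of the whole culture, LC–triple-quadrupole MS in dynamic MRM mode, external calibration curves and within-batch drift correction were used, with 2 biological replicates averaged.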

[6] = test system: Clostridium sporogenes DSM 1664; assay: fold change of Tryptamine concentration vs plate DMSO controls (fold change (ratio)); higher = more amine produced, active = hit call of the paper (significant change in both replicates, either direction)
Outline: as §2

[7] = test system: Ruminococcus gnavus DSM 108212; assay: as above
Outline: as §2

Escherichia coli IAI1 [8] = assay: fold change of Putrescine concentration vs plate DMSO controls (fold change (ratio)); higher = more amine produced, active = hit call of the paper (significant change in both replicates, either direction)
Outline: as §2

[9] = test system: Klebsiella aerogenes DSM 30053; assay: as above
Outline: as §2

Escherichia coli IAI1 [10] = assay: fold change of Cadaverine concentration vs plate DMSO controls (fold change (ratio)); higher = more amine produced, active = hit call of the paper (significant change in both replicates, either direction)
Outline: as §2

[11] = test system: Klebsiella aerogenes DSM 30053; assay: as above
Outline: as §2

[12] = test system: Ruminococcus gnavus DSM 108212; assay: fold change of 2-Phenylethylamine concentration vs plate DMSO controls (fold change (ratio)); higher = more amine produced, active = hit call of the paper (significant change in both replicates, either direction)
Outline: as §2

| Structure (SMILES) | growth [1] | growth (Escherichia coli IAI1 [2]) | growth [3] | growth [4] | fold change of Histamine concentration [5] | fold change of Tryptamine concentration [6] | fold change of Tryptamine concentration [7] | fold change of Putrescine concentration (Escherichia coli IAI1 [8]) | fold change of Putrescine concentration [9] | fold change of Cadaverine concentration (Escherichia coli IAI1 [10]) | fold change of Cadaverine concentration [11] | fold change of 2-Phenylethylamine concentration [12] |
| --- | --- | --- | --- | --- | --- | --- | --- | --- | --- | --- | --- | --- |
| CC[C@H](C)C(=O)O[C@H]1C[C@H](O)C=C2C=C[C@H](C)[C@H](CC[C@@H](O)C[C@@H](O)CC(=O)O)[C@H]21 [Pravastatin] (20 µM) | 0.87 | 1.09 | 0.973 | 1.15 | 1.1 (inactive) | 1.12 (inactive) | 1.08 (inactive) | 1.11 (inactive) | 0.975 (inactive) | 0.904 (inactive) | 1.01 (inactive) | 1.1 (inactive) |
| CCOc1ccc(NC(C)=O)cc1 [Phenacetin] (20 µM) | 1.11 | 1.02 | 1.01 | 1.3 | 1.03 (inactive) | 0.966 (inactive) | 0.999 (inactive) | 1.07 (inactive) | 1.02 (inactive) | 0.997 (inactive) | 1.01 (inactive) | 0.992 (inactive) |
| COCCc1ccc(OCC(O)CNC(C)C)cc1 (stereo not drawn) [Metoprolol-(+)-tartrate salt] (20 µM) | 1.01 | 1.03 | 1.03 | 1.05 | 0.856 (inactive) | 1.02 (inactive) | 1.03 (inactive) | 0.998 (inactive) | 0.955 (inactive) | 1.02 (inactive) | 1 (inactive) | 0.995 (inactive) |
| CCCCOc1ccc(CC(=O)NO)cc1 [Bufexamac] (20 µM) | 0.989 | 0.929 | 0.846 | 1.04 | 1.25 (inactive) | 0.989 (inactive) | 1.02 (inactive) | 0.929 (inactive) | 0.959 (inactive) | 0.965 (inactive) | 0.956 (inactive) | 1.07 (inactive) |
| CC(C)Cc1ccc(C(C)C(=O)OCc2ccccn2)cc1 (stereo not given) [Ibuprofen Piconol] (20 µM) | 0.967 | 1 | 0.98 | 1.13 | 1.01 (inactive) | 1.01 (inactive) | 1.1 (inactive) | 1 (inactive) | 1.01 (inactive) | 0.983 (inactive) | 0.996 (inactive) | 1.15 (inactive) |
| CC(=O)OC(C)C[N+](C)(C)C (stereo not given) [Methacholine chloride] (20 µM) | 0.962 | 1.02 | 0.965 | 0.97 | 0.992 (inactive) | 1.01 (inactive) | 1.06 (inactive) | 1.09 (inactive) | 1 (inactive) | 0.985 (inactive) | 0.989 (inactive) | 1.08 (inactive) |
| C#C[C@]1(O)CC[C@H]2[C@@H]3CCc4cc(O)ccc4[C@H]3CC[C@@]21C [Ethinylestradiol] (20 µM) | 1.22 | 1.04 | 1.07 | 1.05 | 1.01 (inactive) | 1.01 (inactive) | 0.972 (inactive) | 1.05 (inactive) | 0.998 (inactive) | 1.01 (inactive) | 1.01 (inactive) | 0.936 (inactive) |
| C[N+](C)(C)CCOC(N)=O [Carbachol chloride] (20 µM) | 0.948 | 1 | 0.997 | 1.09 | 1.01 (inactive) | 1.07 (inactive) | 1.09 (inactive) | 0.986 (inactive) | 0.983 (inactive) | 0.957 (inactive) | 1.01 (inactive) | 1.11 (inactive) |
| CN1CCN(CCCN2c3ccccc3Sc3ccc(S(=O)(=O)N(C)C)cc32)CC1 [Thioproperazine dimesylate] (20 µM) | 0.886 | 0.986 | 1.12 | 1.15 | 0.898 (inactive) | 1.03 (inactive) | 0.963 (inactive) | 0.969 (inactive) | 0.976 (inactive) | 0.99 (inactive) | 1.01 (inactive) | 1.06 (inactive) |
| COc1ccc(-c2cc(=O)c3c(O)cc(O[C@@H]4O[C@H](CO[C@@H]5O[C@@H](C)[C@H](O)[C@@H](O)[C@H]5O)[C@@H](O)[C@H](O)[C@H]4O)cc3o2)cc1O [Diosmin] (20 µM) | 1.12 | 0.976 | 1.01 | 1.1 | 0.924 (inactive) | 0.985 (inactive) | 0.97 (inactive) | 0.961 (inactive) | 0.992 (inactive) | 0.971 (inactive) | 1.02 (inactive) | 1 (inactive) |
| Cc1ccc(C)c(OCCCC(C)(C)C(=O)O)c1 [Gemfibrozil] (20 µM) | 1.11 | 1.01 | 1.07 | 0.931 | 1.02 (inactive) | 1.01 (inactive) | 1.05 (inactive) | 0.995 (inactive) | 1.02 (inactive) | 0.968 (inactive) | 0.994 (inactive) | 1.03 (inactive) |
| NCCc1ccc(O)c(O)c1 [Dopamine hydrochloride] (20 µM) | 0.979 | 1.06 | 1.03 | 0.996 | 1.06 (inactive) | 0.994 (inactive) | 1.03 (inactive) | 0.967 (inactive) | 0.996 (inactive) | 0.959 (inactive) | 0.987 (inactive) | 1.05 (inactive) |
| O=C(O)c1cccnc1Nc1cccc(C(F)(F)F)c1 [Niflumic acid] (20 µM) | 0.913 | 1.08 | 0.996 | 1.32 | 1.05 (inactive) | 1.04 (inactive) | 1.02 (inactive) | 1.08 (inactive) | 1.01 (inactive) | 0.996 (inactive) | 0.993 (inactive) | 0.988 (inactive) |
| Cc1cc(-n2c(=O)[nH]c(=O)n(C)c2=O)ccc1Oc1ccc(SC(F)(F)F)cc1 [Toltrazuril] (20 µM) | 1.1 | 0.997 | 1.05 | 1.09 | 0.976 (inactive) | 0.941 (inactive) | 0.792 (inactive) | 1.01 (inactive) | 1 (inactive) | 1.08 (inactive) | 1.01 (inactive) | 0.81 (inactive) |
| CC1=Nc2ccc(Cl)cc2S(=O)(=O)N1 [Diazoxide] (20 µM) | 1.06 | 1.01 | 0.986 | 1.21 | 1.1 (inactive) | 1.09 (inactive) | 1.16 (inactive) | 0.991 (inactive) | 1.06 (inactive) | 0.943 (inactive) | 1.1 (inactive) | 1.35 (active) |
| COC(=O)C1=C(C)NC(C)=C(C(=O)OCCN(C)Cc2ccccc2)C1c1cccc([N+](=O)[O-])c1 (stereo not given) [Nicardipine hydrochloride] (20 µM) | 1.11 | 0.934 | 1.01 | 1.18 | 0.982 (inactive) | 0.981 (inactive) | 0.915 (inactive) | 1.04 (inactive) | 0.999 (inactive) | 0.995 (inactive) | 0.99 (inactive) | 0.858 (inactive) |
| OC[C@H]1O[C@H](O[C@]2(CCl)O[C@H](CCl)[C@@H](O)[C@@H]2O)[C@H](O)[C@@H](O)[C@H]1Cl [Sucralose] (50 µM) | 1 | 0.927 | 1.03 | 1.36 | 0.892 (inactive) | 1.28 (active) | 1.11 (inactive) | 0.948 (inactive) | 0.943 (inactive) | 1.09 (inactive) | 1.06 (inactive) | 1.2 (inactive) |
| CC(=O)Oc1c(C)cccc1C(=O)O [Cresopirine] (20 µM) | 1.04 | 0.974 | 1.03 | 0.935 | 0.972 (inactive) | 1.06 (inactive) | 0.962 (inactive) | 0.977 (inactive) | 1.02 (inactive) | 0.998 (inactive) | 1.01 (inactive) | 0.945 (inactive) |
| NS(=O)(=O)c1cc2c(cc1Cl)NC(CC1CCCC1)NS2(=O)=O (stereo not given) [Cyclopenthiazide] (20 µM) | 1.33 | 1.03 | 0.98 | 0.993 | 1.01 (inactive) | 1.03 (inactive) | 1.04 (inactive) | 1.07 (inactive) | 1.01 (inactive) | 0.979 (inactive) | 0.996 (inactive) | 1.04 (inactive) |
| O=[N+]([O-])c1ccc(O)c2ncccc12 [Nitroxoline] (20 µM) | 1.24 | 0.52 | 0.522 | 0.97 | 0.93 (inactive) | 0.897 (inactive) | 0.693 (active) | 0.496 (active) | 0.894 (inactive) | 1.49 (active) | 0.948 (inactive) | 0.766 (inactive) |
| C=CCN1CCCC1CNC(=O)c1cc2nn[nH]c2cc1OC (stereo not given) [Alizapride hydrochloride] (20 µM) | 1.09 | 1.01 | 1.05 | 1.09 | 1 (inactive) | 0.964 (inactive) | 1.02 (inactive) | 0.994 (inactive) | 0.988 (inactive) | 0.998 (inactive) | 0.99 (inactive) | 1 (inactive) |
| O=C(c1ccc(OCCN2CCCCC2)cc1)c1c(-c2ccc(O)cc2)sc2cc(O)ccc12 [Raloxifene hydrochloride] (20 µM) | 1.19 | 1.08 | 1.04 | 1.2 | 0.986 (inactive) | 0.932 (inactive) | 0.941 (inactive) | 0.976 (inactive) | 1.03 (inactive) | 1.01 (inactive) | 1.01 (inactive) | 0.917 (inactive) |
| NCc1ccccc1CC(=O)N[C@@H]1C(=O)N2C(C(=O)O)=C(CSc3nnnn3CC(=O)O)CS[C@H]12 [Ceforanide] (20 µM) | 0 | 1.11 | 1.08 | 0.307 | 0.726 (inactive) | 0.0212 (active) | 0.0541 (active) | 1.91 (active) | 1.09 (inactive) | 1.95 (active) | 1.07 (inactive) | 0.0519 (active) |
| S=c1[nH]cnc2nc[nH]c12 [Mercaptopurine] (20 µM) | 1.07 | 1.1 | 0.98 | 0.869 | 1.05 (inactive) | 1.01 (inactive) | 0.944 (inactive) | 1.06 (inactive) | 1 (inactive) | 0.879 (inactive) | 0.999 (inactive) | 0.959 (inactive) |
| OC[C@@H](O)[C@@H](O)[C@H](O)[C@H](O)CO [Mannitol] (50 µM) | 1.02 | 0.924 | 0.982 | 0.983 | 1.04 (inactive) | 1.01 (inactive) | 0.975 (inactive) | 0.919 (inactive) | 0.996 (inactive) | 1.11 (inactive) | 0.992 (inactive) | 0.976 (inactive) |
